# Reference: article PMC4552634, “A New Set of Chemical Starting Points with Plasmodium falciparum Transmission-Blocking Potential for Antimalarial Drug Discovery” (PLoS ONE, 2015)
# Hit rate of the full screen: of about 13,000 compounds, about 3,200 (25%) showed an effect of 50% or more. The list shows a part of the results.
# Tested on: P. falciparum stage V gametocytes
# Parameters: BacTiter-Glo ATP luminescence viability of purified stage V gametocytes in 384-well plates, per cent inhibition versus DMSO
# Conditions: 48 h, 5 µM; inhibitor
row,Compound,% Inhibition
1,O=C(Nc1ccc(Cl)cc1)c1ccc(CN2CCCN(Cc3cccc(Cl)c3)CC2)cc1 [TCMDC-136405],70.05%
2,CN(C)Cc1ccc(-c2ccc3c(Nc4ccc(Oc5ccccc5)cc4)ccnc3c2)o1 [TCMDC-138401],-9.57%
3,C=C(C)Cn1cc(C2CCN(CCCCNC(=O)c3sc(-c4ccc(Cl)cc4Cl)nc3CO)CC2)c2ccccc21 [TCMDC-138873],-30.06%
4,O=C(/C=C/c1ccc(Cl)c(Cl)c1)N1CCC(CN2CCC(c3cn(CC(=O)N4CCCCC4)c4ccccc34)CC2)CC1 [TCMDC-134193],103%
5,O=C(Nc1cccc(CN2CCCN(Cc3ccc4c(c3)OCO4)CC2)c1)c1ccc(-c2ccccc2)cc1 [TCMDC-134593],-55.86%
6,Cc1[nH]c(C)c(C2CCC(c3ccc(Cl)cc3)CC2)c(=O)c1Cl (centres unmarked) [TCMDC-137423],63.6%
7,CCN1CCN(c2cc(C)c3cc(NC(=O)c4cc(OC)cc(OC)c4)ccc3n2)CC1 [TCMDC-125575],-6.076%
8,COc1ccc2c(OC)c(CNCCCCCCNCc3ccc4cc(OC)ccc4c3OC)ccc2c1 [TCMDC-137953],105.9%
9,CN(C)CCC1CCCc2ccc(NC(=O)Nc3ccc(-c4ccncc4)c4ccccc34)cc21 (stereo not drawn) [TCMDC-139156],-24.46%
10,CN(C)CCCNc1ncnc2c1[nH]c1ccc(Br)cc12 [TCMDC-124583],-18.04%
11,CC(=O)Nc1ccc(Cl)c(Cl)c1 [TCMDC-125481],-1.69%
12,O=C(/C=C/c1ccc(Cl)c(Cl)c1)NCCCCCCN1CCN(C(=O)Nc2ccc(Cl)c(C(F)(F)F)c2)CC1 [TCMDC-135836],-47.93%
13,NC(=O)c1cccc(Nc2nccc(Nc3ccc(Oc4cccc(Cl)c4)c(Cl)c3)n2)c1 [TCMDC-138593],-22.97%
14,Cn1nc(C(=O)N2CCC(c3[nH]ncc3Cc3ccccc3)CC2)c2ccccc2c1=O [TCMDC-124642],16.79%
15,CCN(CC)CCCN(C(=O)Nc1c(Cl)cncc1Cl)c1nc(-c2ccc(F)cc2)cs1 [TCMDC-136666],-35.52%
16,COc1ccc(NC(=O)Nc2nc(-c3ccc(Cl)c(C)c3)cs2)cc1N1CCN(C)CC1 [TCMDC-139155],8.522%
17,CN1CCCC(CN2CCN(Cc3ccc(-c4ccc(-c5nc6ccc(F)cc6[nH]5)cc4)cc3)CC2)C1 (centres unmarked) [TCMDC-133908],90.06%
18,COc1cc2nc(N3CCC(CNC(=O)c4ccc(-c5ccc(C(=O)N(C)C)cc5OCCO)cc4)CC3)nc(N)c2cc1OC [TCMDC-138766],-18.75%
19,COc1ccc2ncc(F)c([C@H](O)CN3CCC(NCc4cc5c(cn4)OCCO5)CC3)c2c1 [TCMDC-135296],-10.65%
20,CN(Cc1ccncc1)C(Cc1ccccc1)C1CCN(Cc2ccc(O)c(Cl)c2)CC1 (stereo not drawn) [TCMDC-124648],-12.77%
21,CNC(=O)NC1=NC(C)(C)N(OCc2ccc(Cl)c(Cl)c2)C(NC(=O)NC)=N1 [TCMDC-131694],10.36%
22,O=C(Nc1ccc(C(=O)Nc2cccc(C3=NCCN3)c2)cc1)Nc1ccc(C2=NCCN2)cc1 [TCMDC-137196],-21.25%
23,CCN(CC)CCCC(C)Nc1c2ccc(Cl)cc2nc2ccc(OC)cc12 (centres unmarked) [TCMDC-125480],101%
24,COc1ccc2nccc([C@@H](O)CN3CCC(NCCOc4ccc(F)cc4F)CC3)c2c1 [TCMDC-140645],94.72%

row,Compound,% Inhibition
1,Oc1ccc(Cl)cc1Nc1nc(C(F)(F)F)nc2ccccc12 [TCMDC-125147],-61.42%
2,Cc1[nH]c(C)c(-c2ccc(OCc3cc(F)cc(F)c3)nc2)c(=O)c1Br [TCMDC-135683],58.89%
3,CCN(CCCN1CCCCC1)c1cc(C)nc(Nc2cc(C(F)(F)F)ccc2C)n1 [TCMDC-132448],19.94%
4,CC(=O)Nc1nc(C(=O)Nc2ccc(-c3ccc(-c4nc5ccc(F)cc5[nH]4)cc3)cc2)cs1 [TCMDC-136779],1.328%
5,Cn1cc(CN2CCC(OC(c3ccccc3)c3ccc(Cl)cc3)CC2)cn1 (stereo not drawn) [TCMDC-136165],63.85%
6,Cc1cc(NC(=O)NCCN2CCC(NS(=O)(=O)c3ccccc3F)CC2)c2ccccc2n1 [TCMDC-136137],1.757%
7,Cc1ccnc2nc(C(=O)Nc3cc(C(F)(F)F)ccc3N3CCCCC3)nn12 [TCMDC-124492],-24.2%
8,Cc1cccc(-c2ccc(CNC3CCN(CC4Cn5c(=O)ccc6ccc(F)c4c65)CC3)cn2)c1 (stereo not drawn) [TCMDC-134413],-59.7%
9,O=C(Nc1ccc(Oc2ccccc2)cc1)N[C@@H](Cc1ccc(O)cc1)C(=O)NC1CCN(Cc2ccc(O)c([N+](=O)[O-])c2)C1 (stereo partly drawn) [TCMDC-140421],0.03751%
10,CC1(C)[C@H]2CC[C@@H](CNc3nc(NCCc4cnc[nH]4)nc(Nc4ccc5c(c4)OCO5)n3)[C@@H]1C2 [TCMDC-139738],-17.51%
11,CN(C)CCOc1ccc2c(c1)CN(C)CC2c1ccccc1 (stereo not drawn) [TCMDC-131410],7.627%
12,CC(C)(C)NC(=O)c1ccc(Oc2ccc(OC(F)(F)F)cc2)c(NC(=O)C(C)(C)C)c1 [TCMDC-137270],-22.87%
13,CCC(NC(=O)c1ccccc1NC(=O)c1ccc(C)cc1)C(=O)OC (stereo not drawn) [TCMDC-124179],51.66%
14,CCn1cc(CN2C(=O)C(c3ccccc3)(c3ccccc3)N=C2N)cn1 [TCMDC-136798],10.89%
15,C[C@H](Cc1ccc(CCc2ccc(C[C@@H](C)NC[C@H](O)c3cccc(Cl)c3)cc2)cc1)NC[C@H](O)c1cccc(Cl)c1 [TCMDC-131551],114.3%
16,CCOc1cc(C(=O)NCCc2ccc(Cl)c(Cl)c2)ccc1-c1nc2ccc(Cl)cc2[nH]1 [TCMDC-140905],-12.3%
17,COc1ccc(-c2cccc(NC(=O)c3ccc(C#N)cc3)c2)cc1CNC(C)C [TCMDC-132610],13.1%
18,CC(C)CC(NC(=O)c1ccc(F)cc1)C(=O)N[C@H](/C=N/N1CCNC1=O)CC(C)C (some centres unmarked) [TCMDC-136214],16.28%
19,Nc1n[nH]c(-c2ccccc2Nc2ccnc3cc(-c4nccs4)ccc23)n1 [TCMDC-138301],14.85%
20,Ic1cc(Nc2ncnc3ccsc23)ccc1OCc1ccccc1 [TCMDC-131945],7.84%
21,O=S(=O)(Nc1cccc(CCN2CCCCC2CCN2CCCC2)c1)c1ccc(Oc2ccccc2)cc1 (centres unmarked) [TCMDC-134094],61.85%
22,O=C(Nc1ccnc(N2CC3CC2CN3Cc2cccc(O)c2)c1)c1ccc(F)cc1 (centres unmarked) [TCMDC-134956],-60.26%
23,CC(C)Oc1ccc2ccccc2c1CNCCCCCCNCc1c(OC(C)C)ccc2ccccc12 [TCMDC-137965],107.1%
